Compound activity (PubChem BioAssay)
Most compounds without a hit are left out; they make up all but 0.77% or so of the library.
LmPK inhibitor = blocks Leishmania mexicana pyruvate kinase activity. Q27686. purified LmPK, Kinase-Glo ATP luminescence, 1 h. Potency, µM (top dose mostly 57.5 µM), without a hit: at the top dose activity change, negative = inhibition, actives largely listed as inhibitors. actives 0.37% (n = 290,000). AID 1721; also: % is scaled to controls: 0 for no effect and ±100 for the full control effect
Target sequence (Q27686 whole entry, looked up): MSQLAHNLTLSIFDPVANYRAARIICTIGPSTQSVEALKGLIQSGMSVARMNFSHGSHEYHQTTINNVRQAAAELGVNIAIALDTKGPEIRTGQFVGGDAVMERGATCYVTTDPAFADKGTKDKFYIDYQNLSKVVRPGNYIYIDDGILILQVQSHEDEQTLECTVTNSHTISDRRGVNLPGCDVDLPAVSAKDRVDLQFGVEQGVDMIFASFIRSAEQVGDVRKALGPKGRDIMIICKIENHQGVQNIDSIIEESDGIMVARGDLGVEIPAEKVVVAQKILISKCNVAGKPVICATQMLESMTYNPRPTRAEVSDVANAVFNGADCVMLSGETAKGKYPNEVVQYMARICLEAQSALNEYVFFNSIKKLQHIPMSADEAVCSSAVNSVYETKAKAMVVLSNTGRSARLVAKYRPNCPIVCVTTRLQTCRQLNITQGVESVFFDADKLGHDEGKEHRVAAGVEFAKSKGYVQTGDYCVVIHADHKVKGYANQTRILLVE
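Kinase-Glo luminescence read after 1 h RT reaction of 0.1 nM LmPK with 0.5 mM PEP and 0.1 mM ADP. Activity scaled between uninhibited and enzyme-free controls.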
TbPYK inhibitor = blocks Trypanosoma brucei pyruvate kinase | Potency, µM (highest dose often 76.8 µM), for inactives: at the highest dose activity, negative = inhibition, most hits filed as inhibitors | TbPYK enzyme, Kinase-Glo Plus ATP luminescence, 45 min | Q57TT1 | actives 0.12% (n = 410,000); also: % is scaled to controls: 0 for no effect and ±100 for the full control effect; nearly all actives have a fitted effect of over 50% in size
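Quantitative HTS: titrated library compounds versus trypanosomal pyruvate kinase in TEA buffer (pH 7.2) containing KCl, MgCl2, BSA and Tween-20. Reactions were initiated with ADP, 130 uM final. Kinase-Glo Plus luminescence was read after 45 min at RT.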
RE007 growth inh = less growth of the S. pombe RE007 Vpr strain. Potency, µM (top dose mostly 92.2 µM), for the others: top-dose activity change, negative = less growth, usual class: inhibitors. S. pombe RE007 Vpr strain, BacTiter-Glo ATP luminescence, 24 h. actives 0.21% (n = 360,000). AID 651644; active = well fitted falling curve with a large enough effect; inconclusive = small, poorly fitted or top-dose-only effect; inactive = no such curve, though single readings can be large or run the other way; also: % is scaled to controls: 0 for no effect and ±100 for the full control effect; nearly all actives have a fitted effect of over 50% in size
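Fission yeast RE007 carrying one integrated HIV-1 vpr copy, seeded at OD 0.01 in PMG+AL medium with 23 nL pinned compound. Grown 24 h at 30 degrees; viability read by BacTiter-Glo luminescence after 5 min.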
NS1 function inh = blocks influenza NS1 protein function | Potency, µM (series often up to 46.1 µM), for inactives: top-dose activity, positive = more growth | actives 0.4% (n = 270,000) | AID 2326; calls by dose curve; also: actives are rising curves; nearly all actives have a fitted effect of over 50% in size
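In this qHTS, NS1 from influenza A is expressed in budding yeast, where it slows growth. Cells are switched from glucose to 2% galactose medium (pH 6.0, -URA), treated with compound, and growth recovery is read at OD600.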
Active calls of the source: *; ? = inconclusive; nt = no result shown; [ ] = another dose, or the depositor's remark. Unless noted, calls follow the shape of the dose curve; as a rule, active = well fitted curve in the direction sought with a large enough effect; inconclusive = small, poorly fitted or top-dose-only effect, or another doubt; inactive = no such curve, though single readings can be large; an effect the other way counts as inactive or inconclusive. Potency is read from the fitted curve at half-maximal effect.

SMILES	LmPK inhibitor	TbPYK inhibitor	RE007 growth inh	NS1 function inh
COc1ccccc1Cc1c(-c2ccco2)nc2cc(C)c(Br)c(C)n12	nt	-3%	-10%	nt
O=C(N/N=C/c1ccc2c(c1)OCO2)c1ccccn1	11µM*	-17%	-16%	-4%
COc1ccc(-c2nc3ccccc3c(=O)o2)cc1	18µM*	2%	?	-5%
Cc1ccc(NC(=O)Cn2c(=O)n(Cc3ccco3)c(=O)c3sc4ccccc4c32)cc1C	nt	-11%	nt	nt
Cc1cnc(C(=O)Nc2ccccc2-n2cccc2)cn1	4%	3%	-25%	-5%
S=C(SSC(=S)N1CCOCC1)N1CCOCC1	nt	3.2µM*	1%[18.4 µM]	nt
Cc1ccc(-c2cc(-c3ccco3)c3c(N)c(C(=O)NN)oc3n2)cc1	-1%	0%	11%	?
COC(=O)C1=C(C(=O)OC)[C@@H]2N(C)c3ccccc3[C@@]23C[C@@H](C(=O)OC)N(S(=O)(=O)c2ccc(C)cc2)C3=N1	-1%[11.5 µM]	nt	nt	nt
CC(C)=CCc1c(O)ccc(C(=O)Cc2ccccc2)c1O	3%	0%	35µM*	-167%
COc1ccc(C(=O)N2CCc3cc(OC)c(OC)cc3C2COc2ccc3c(C)cc(=O)oc3c2)c(OC)c1 (stereo not drawn)	nt	0%	nt	nt
C[C@H]1Cc2c(-c3ccccc3)nc3c(c2CO1)CN(S(=O)(=O)c1ccc(C#N)cc1)CC3	-1%[11.5 µM]	nt	nt	nt
Cc1[nH]n(-c2ccccc2)c(=O)c1C=Nc1ccc(S(=O)(=O)N=C(N)N)cc1	6%	2%	-3%	-3%
CN(C)S(=O)(=O)c1cccc(NC(=S)N/N=C/c2ccc(O)c(O)c2O)c1	-15%	10µM*	-12%	18%
Cc1ccc(NCCC(=O)c2cccc([N+](=O)[O-])c2)cc1	-6%	-15%	5.6µM*	21%
CC(C)(C)C1CCc2onc(C(=O)Nc3sc4c(c3C#N)CCCC4)c2C1 (stereo not drawn)	nt	-2%	nt	nt
CCc1ccc(C2CC(=O)N3CN(c4ccccc4)CSC3=C2C#N)cc1 (stereo not drawn)	-11%	4.5µM*	0%	-54%
CCCc1nc2oc3cc(OC)ccc3c(=O)c2c(=O)n1Cc1ccco1	-4%	4%	13%	-35%
CCc1n[nH]c2c1/C(=N\O)CC(c1ccccc1)C2 (stereo not drawn)	-5%	10%	-14%	-60%
O=[N+]([O-])c1ccc(/C=N/n2c(-c3cccnc3)n[nH]c2=S)cc1	4%	?	-20%	5%
Cc1cccc(CC(=O)N2CC(=O)Nc3ccc(C)cc3C2c2ccc(F)cc2)c1 (stereo not drawn)	nt	5%	nt	nt
CCN(CC)c1ccc(C(=C2C=CC(=[N+](CC)CC)C=C2)c2ccccc2)cc1	nt	?	4.5µM*	nt
CC[N+]1(C)CCC(O)(/C=C/c2ccccc2)C(C(=O)/C=C/c2ccccc2)C1 (stereo not drawn)	nt	-11%	8.9µM*	nt
Cc1ccc(C23CC4CC(CC(NC(=O)N5CCN(C)CC5)(C4)C2)C3)cc1	2%	-2%	13µM*	0%
N[C@@H](C(=O)N[C@H]1C(=O)N2C(C(=O)O)=C(Cl)CC[C@H]12)c1ccccc1	nt	3%	nt	nt
Cc1ccc(S(=O)(=O)N(Cc2n[nH]c(=S)n2-c2ccccc2)c2ccccc2)cc1	-24%	7.9µM*	10%	5%
SMILES	LmPK inhibitor	TbPYK inhibitor	RE007 growth inh	NS1 function inh
Cc1cc(C)cc(Nc2cc(=O)n(C3CCCCC3)c(=O)[nH]2)c1	-5%	-6%	23%	7%
CCn1c(=O)c2cc(C(=O)N(CCCOC(C)C)Cc3ccco3)sc2c2ccccc21	nt	1%	nt	nt
O=C(COc1ccc2c(c1)oc(=O)c1ccccc12)N[C@@H](Cc1ccccc1)C(=O)O	-5%	0%	-1%	16%
CCn1cc(C(=O)O)c(=O)c2cnc(N3CCN(C(=S)NC(=O)c4ccc(Cl)cc4)CC3)nc21	14µM*	-7%	-4%	-3%
CO[C@]1(NC(=O)Cc2cccs2)C(=O)N2C(C(=O)O)=CC(COC(N)=O)S[C@H]21 (stereo partly drawn)	nt	2%	nt	nt
Cc1ccc(-c2nc(SCCOc3ccccc3C)n3[nH]c(=O)cc3n2)cc1	nt	6%	nt	nt
O=C(OCn1ncc(Cl)c(Cl)c1=O)c1cccc(C(F)(F)F)c1	0%	8%	45µM*	-164%
O=C1/C(=C/c2ccco2)Oc2c1ccc(O)c2CN1CCCCC1	0%	-8%	-10%	14%
COc1ccc(-c2[nH]n(-c3ccc([N+](=O)[O-])cc3)c(=O)c2C=NCCN2CCNCC2)cc1	16µM*	nt	nt	1%
Cc1cc(C)cc(-n2ccnc2SCC(=O)Nc2ccc(C)c(Cl)c2)c1	nt	-4%	nt	nt
Cc1ccccc1NC(=S)NNC(=O)c1ccncc1	-14%	3%	8%	11%
CNC(CC(=O)c1ccc([N+](=O)[O-])cc1)C(Cl)(Cl)Cl (stereo not drawn)	-11%	13µM*	13µM*	-24%
O=C(NCc1ccc(F)cc1)c1ccc(CSc2nc3ccncc3n2Cc2ccc(F)cc2)cc1	nt	2%	nt	nt
CC(=O)n1cc(C=C2C(=O)NC(=O)NC2=O)c2ccccc21	-1%	28µM*	5%	-2%
CC(NC(=O)c1ccccc1NC(=O)c1ccncc1)c1ccccc1 (stereo not drawn)	-2%	-19%	2%	-2%
CN1/C(=C/c2cc[n+](C)c3ccccc23)C=Cc2ccccc21	?	-25%	10µM*	nt
COc1ccc2[nH]c3c(=O)n(CCCCC(=O)N4CCC(C(N)=O)CC4)c(=S)[nH]c3c2c1	4µM*	6.3µM*	-16%	0%
Cc1ccc(-n2nc(CO)c(C(=O)NCc3cccnc3)n2)cc1	nt	-2%	nt	nt
COC1=C(OC)C(=O)C(Sc2ccc3ccccc3c2)=CC1=O	nt	1.8µM*	7.1µM*	nt
O=[N+]([O-])c1cccc(/C=N/n2c(-c3cccnc3)n[nH]c2=S)c1	11%	2.2µM*	9%	?
O=C(Oc1ccccc1)c1cccc2cccnc12	-1%	0%	35µM*	-30%
O=[N+]([O-])c1ccc(N=Nc2c(Cl)cc(O)cc2Cl)cc1	22µM*	-28%	nt	-124%
CN(C)c1ccc(/C=N/NC(=O)c2ccco2)cc1	16µM*	-19%	-27%	-16%
N#CC(C#N)=c1ccc2c(c1)N1C3=C(CCCC3)CC3CCCCC31N=2 (stereo not drawn)	18µM*	?	-9%	-81%
O=C(N/N=C/c1ccccc1)c1[nH]ncc1Br	13µM*	?	-13%	nt
SMILES	LmPK inhibitor	TbPYK inhibitor	RE007 growth inh	NS1 function inh
c1cncc(-c2nnc(-c3cccnc3)nn2)c1	-27%	-19%	22µM*	-104%
S=C(Nc1ccc(Oc2ccccc2)cc1)NC1CCCCCC1	3%	4%	2%	-25%
COc1ccccc1NC(=O)C1=C(C)Nc2nc(SC)nn2C1c1ccccc1Cl (stereo not drawn)	nt	-2%	nt	nt
Cc1cc2cc(C(c3nnnn3CC3CCCO3)N3CCCc4ccccc43)c(=O)[nH]c2cc1C (stereo not drawn)	-5%	-1%	-7%	5µM*
COc1cccc(CNC(=O)c2cc3c(=O)oc4ccc(C)cc4c3s2)c1	nt	1%	nt	nt
CCOC(=O)CNCCC(=O)c1ccc(Br)cc1	-1%	-9%	35µM*	-46%
CC(C)c1ccc(NCCC(=O)c2cccs2)cc1	-2%	0%	32µM*	-28%
O=C(O)c1ccc2c(c1)C(=O)/C(=C/c1ccccc1)C2=O	0%	35µM*	3%	18%
COc1ccccc1C(=O)Nc1c(C(=O)N2CCN(c3ccccc3F)CC2)oc2ccccc12	nt	5%	nt	nt
